Screens: PubChem BioAssay, several laboratories
EP2 mod = EP2 receptor (human) modulation; P43116; EP2-expressing cells, cAMP HTRF FRET, PGE2 co-stimulation; induction, % at 25 µM; 260,000 tested, 0.83% active;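 active = compounds whose cAMP rise, as percent of the full-agonist control response, exceeds 60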;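 note: rat C6 glioma line stably carrying human EP2 under a CMV promoter; the protocol text gives 20 µM as final concentration; 100% = response of wells given 1 µM PGE2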
S1P3 antagonist = blocks the human S1P3 receptor. Q99500. CHO S1P3 NFAT-BLA reporter, FRET fluorescence, antagonist mode. inhibition, % at 4.98 µM. 170,000 tested, 0.27% active;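 active = inhibition above the plate cutoff, the mean inhibition of test wells on that plate plus 3 SD, cut at about 28% in these data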;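 note: cells challenged with S1P at its EC80 of 0.8 µM; blue over green emission ratio from cleaved BLA substrate after 4 h stimulation; 0% = S1P-stimulated wells and 100% = unstimulated DMSO-only wells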
Cl transport mod = modulates chloride dependent transport by human KCC2 | KCC2 cells, thallium flux FluoZin-2 fluorescence | B-score of Tl+ flux slope (higher = more flux/activation; lower = inhibition) at 10 µM | 190,000 tested, 2.2% active;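 active = thallium flux slope and its plate-corrected score both differing from the plate sample mean at a set confidence after two filtering rounds, in either direction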;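 note: slope of fluorescence scaled to starting intensity during 10 to 20 s after thallium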
Target sequence (Q9H2X9 whole entry, looked up): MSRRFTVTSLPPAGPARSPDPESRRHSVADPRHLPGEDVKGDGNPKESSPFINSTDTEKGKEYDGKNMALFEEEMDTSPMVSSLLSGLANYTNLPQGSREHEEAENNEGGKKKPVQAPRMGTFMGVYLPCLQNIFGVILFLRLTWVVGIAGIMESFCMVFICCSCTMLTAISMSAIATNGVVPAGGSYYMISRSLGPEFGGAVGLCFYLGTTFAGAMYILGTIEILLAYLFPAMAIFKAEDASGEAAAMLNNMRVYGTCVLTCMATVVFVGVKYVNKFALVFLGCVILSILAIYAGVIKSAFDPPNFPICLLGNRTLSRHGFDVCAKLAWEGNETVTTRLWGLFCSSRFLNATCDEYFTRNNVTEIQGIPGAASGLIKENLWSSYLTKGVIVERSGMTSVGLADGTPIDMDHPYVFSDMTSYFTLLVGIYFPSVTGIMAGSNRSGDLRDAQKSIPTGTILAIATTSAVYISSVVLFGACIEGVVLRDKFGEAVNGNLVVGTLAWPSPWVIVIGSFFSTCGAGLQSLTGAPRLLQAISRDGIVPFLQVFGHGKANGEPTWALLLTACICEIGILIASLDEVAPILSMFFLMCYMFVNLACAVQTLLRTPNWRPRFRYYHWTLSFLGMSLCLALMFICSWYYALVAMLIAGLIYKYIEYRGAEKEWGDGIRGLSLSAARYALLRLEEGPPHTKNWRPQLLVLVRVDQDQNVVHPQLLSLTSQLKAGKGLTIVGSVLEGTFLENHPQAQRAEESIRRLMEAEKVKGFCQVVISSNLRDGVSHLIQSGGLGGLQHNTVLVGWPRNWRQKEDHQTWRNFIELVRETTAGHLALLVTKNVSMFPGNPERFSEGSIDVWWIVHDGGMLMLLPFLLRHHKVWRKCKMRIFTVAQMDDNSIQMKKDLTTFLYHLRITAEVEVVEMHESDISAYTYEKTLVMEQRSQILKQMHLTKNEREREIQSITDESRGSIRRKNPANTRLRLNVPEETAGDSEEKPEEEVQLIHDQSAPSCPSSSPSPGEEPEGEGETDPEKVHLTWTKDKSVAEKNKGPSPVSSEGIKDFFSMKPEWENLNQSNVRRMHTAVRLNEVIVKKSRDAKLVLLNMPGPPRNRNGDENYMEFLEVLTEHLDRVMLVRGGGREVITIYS
EP2 antag = EP2 receptor (human) inhibition | 260,000 tested, 0.52% active | AID 1422 | P43116 | inhibition, % at 25 µM | C6 glioma cells expressing human EP2, cAMP TR-FRET; cells stimulated with saturating PGE2;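 active = percent inhibition above 40 after rounding to a whole number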;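 note: rat C6 glioma host cells with rolipram phosphodiesterase inhibitor present; the protocol text gives 20 µM as final concentration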
EP2 cAMP induct = human EP2 receptor cAMP induction, negative in counter-screens; shares compounds with EP2 mod; C6 glioma EP2 cells, cAMP HTRF induction; plus low (about EC15) PGE2 agonist; calls only at 20 µM (by protocol); 1,300 tested, 47% active; AID 1080;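 active = cAMP induction above 50% in the main assay while under 30% in all four parallel counter assays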;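 note: rat C6 glioma cells stably expressing human EP2 receptor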
Numbers without * were called inactive. Sampled rows, rich in hits. Any-hit rate of the full collection: about 3.1%.

`CCC1CCc2c(sc3ncnc(N4CCOCC4)c23)C1` (configuration not stated) gave EP2 mod 58, S1P3 antagonist -1, Cl transport mod -0.13, EP2 antag 14 and EP2 cAMP induct active.
Cc1ccc(CN(CCCn2ccnc2)CC2=Cc3ccccc3OC2)s1 was read as EP2 mod -5 and EP2 antag 4.
Screening c1ccc(C2=Nn3c(nnc3-c3ccncc3)SC2)cc1 returned EP2 mod 53, S1P3 antagonist 2 and Cl transport mod -1.4.
Screening COc1ccc(C2(O)CN(c3ccccc3)C3=[N+]2CCS3)cc1OC (configuration not stated) returned EP2 mod 17, S1P3 antagonist -4, Cl transport mod 0.0094 and EP2 antag 9.
`COC(=O)c1ccccc1NC(=S)NC(=O)COc1ccc(C)cc1` gave Cl transport mod 3.2 and EP2 antag 13.
Cc1ccc(-c2nnn(CC(=O)N(Cc3cccs3)C(C(=O)NC3CCCC3)c3ccncc3)n2)cc1 (configuration not stated) was read as EP2 mod 72*, EP2 antag 18 and EP2 cAMP induct inactive.
`COC(=O)CSc1nc(N2CCCCC2)c2c(c1C#N)CCCC2` gave EP2 mod 52, S1P3 antagonist 10, Cl transport mod -0.85 and EP2 antag 16.
For COC(=O)c1c(-c2ccc(F)cc2)csc1NC(=O)C1CCCO1 (configuration not stated) the results were EP2 mod 66*, S1P3 antagonist 0, Cl transport mod -0.58, EP2 antag 5 and EP2 cAMP induct inactive.
Screening O=C(Cc1c[nH]c2ccccc12)N1CCCCC1c1nc2ccccc2[nH]1 (configuration not stated) returned EP2 mod -45.
For O=C(O)c1cc2cc(Cl)ccc2[nH]1 the results were EP2 mod 26 and EP2 antag 10.
`Cc1ccc2c(c1)nnn2C1CCN(CC(=O)Nc2ccc(Br)cc2)CC1` gave EP2 mod -94 and EP2 antag 11.
Screening Cc1cccc(C(=O)c2cnc3ccccc3c2-c2ccccc2)c1 returned EP2 mod 90*, Cl transport mod -1.7, EP2 antag 8 and EP2 cAMP induct active.
Screening COC(=O)c1cc2ccsc2n1Cc1cccc(F)c1 returned EP2 mod 67*, S1P3 antagonist -2, Cl transport mod 0.71, EP2 antag 8 and EP2 cAMP induct active.
Cc1ccccc1N=C1SCC(=O)N1Cc1ccccc1 was read as EP2 mod 67*, S1P3 antagonist 4, Cl transport mod -0.79, EP2 antag 12 and EP2 cAMP induct active.
For C=CCn1c(C)cc(C2=NNC(=NCc3ccccc3)SC2)c1C the results were EP2 mod -32, S1P3 antagonist -19, Cl transport mod 0.48 and EP2 antag 26.
Screening O=c1c2ccccc2n(CC(O)CN2CCCCC2)c2ccccc12 (configuration not stated) returned EP2 mod -25, S1P3 antagonist -9, Cl transport mod -0.18 and EP2 antag 7.
`CN1CCN(C(=O)/C(=C/c2ccccc2)c2ccccc2)CC1` gave EP2 mod 7, Cl transport mod 0.081 and EP2 antag 6.
Cc1ccc(C(=O)NC(=S)Nc2cccc3nsnc23)cc1 was read as EP2 mod 34, Cl transport mod 0.86 and EP2 antag 16.
CCOC(=O)c1cc2sc(C)cc2n1C(C)C(=O)OCC (configuration not stated) was read as EP2 mod 65*, S1P3 antagonist 76*, Cl transport mod -0.0059, EP2 antag 7 and EP2 cAMP induct inactive.
`Cc1cc2cc(C(=O)NC(C)c3nc(-c4cccnc4)n[nH]3)ccc2o1` (configuration not stated) gave EP2 mod -51 and EP2 antag 9.
Screening CCn1cc(C(=O)NCCc2cccc(C)c2)c(=O)c2ccc(C)nc21 returned EP2 mod 45 and EP2 antag 12.
O=C(O)c1ccc(-c2ccccc2C(F)(F)F)o1 was read as EP2 mod 83*, S1P3 antagonist -8, Cl transport mod -0.98, EP2 antag 14 and EP2 cAMP induct active.
Screening Cc1cc(N2CCCCC2)nc(NCc2ccccc2)n1 returned EP2 mod -38, Cl transport mod -0.51 and EP2 antag 32.
CCCCNc1nc2c(S(=O)(=O)c3ccccc3)nnn2c2ccccc12 was read as EP2 mod 69*, S1P3 antagonist -15, Cl transport mod 0.0067, EP2 antag 27 and EP2 cAMP induct inactive.
Cc1cccc(C)c1OC(=O)C(c1ccccc1)c1ccccc1 was read as EP2 mod 66*, S1P3 antagonist -18, Cl transport mod -0.84, EP2 antag 19 and EP2 cAMP induct inactive.
Screening CC(=O)OCC(=O)[C@H]1CCC2C3CCC4=CC(=O)CC[C@]4(C)C3CC[C@@]21C (some centres not stated) returned EP2 mod 7 and EP2 antag 9.
For CCOP(=O)(OCC)c1nc(-c2ccc(Cl)cc2Cl)oc1N1CCCCC1 the results were EP2 mod 52, S1P3 antagonist -8, Cl transport mod 0.46, EP2 antag 3 and EP2 cAMP induct inactive.
For Cc1ccc(S(=O)(=O)N(CC(=O)N=Nc2c(O)[nH]c3ccccc23)c2ccc(C)c(C)c2)cc1 the results were EP2 mod 67*, S1P3 antagonist -4, Cl transport mod 1.6, EP2 antag 10 and EP2 cAMP induct active.
`C[N+](C)(C)C1CCS(=O)(=O)C1` (configuration not stated) gave EP2 mod -26 and EP2 antag 8.
O=c1[nH]c2ccc(Cl)cc2c(-c2ccccc2)c1N1CCN(c2ccccn2)CC1 was read as EP2 mod 73*, S1P3 antagonist -13, Cl transport mod -0.013, EP2 antag 7 and EP2 cAMP induct inactive.
`O=c1[nH]c2ccc(Cl)cc2c(-c2ccccc2)c1CN1CCOCC1` gave EP2 mod 20, S1P3 antagonist 4, Cl transport mod -1 and EP2 antag 6.
For Cc1ccc(C(=O)Nc2scc(-c3ccccc3)c2C(=O)O)o1 the results were EP2 mod -20, S1P3 antagonist -10, Cl transport mod -0.79 and EP2 antag 13.
For CC1(C)Oc2ccc(C(=O)N3CCCC3)cc2N(CC(=O)N2CCCCC2)C1=O the results were EP2 mod 3 and EP2 antag 9.
CCOC(=O)C(C)Sc1ncc(OC)c(Sc2ccc(Cl)cc2)n1 (configuration not stated) was read as EP2 mod 68*, Cl transport mod -0.0095, EP2 antag 2 and EP2 cAMP induct active.
